# FBW7 act = FBW7 E3 ligase activators, primary screen, biochemical, AlphaScreen, human; 0.13% of 650,000 active; F-box/WD repeat-containing protein 7 (Homo sapiens), Q969H0; normalized activity (activation), % at 26.1 µM; AlphaScreen FBW7–phospho-cyclin E peptide binding, activator screen; in the data active means normalized activity above about 1.9%;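 further: purified mutant Fbw7 with reduced substrate affinity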
# GPR151 ag = activators of human GPR151, primary screen, cell-based, PathHunter beta-arrestin, luminescence. PathHunter beta-arrestin GPR151 cells. activation, % at 11.2 µM. 1% of 650,000 active; in the data active means activation above about 4.9%
# Target sequence (Q8TDV0 whole entry, looked up): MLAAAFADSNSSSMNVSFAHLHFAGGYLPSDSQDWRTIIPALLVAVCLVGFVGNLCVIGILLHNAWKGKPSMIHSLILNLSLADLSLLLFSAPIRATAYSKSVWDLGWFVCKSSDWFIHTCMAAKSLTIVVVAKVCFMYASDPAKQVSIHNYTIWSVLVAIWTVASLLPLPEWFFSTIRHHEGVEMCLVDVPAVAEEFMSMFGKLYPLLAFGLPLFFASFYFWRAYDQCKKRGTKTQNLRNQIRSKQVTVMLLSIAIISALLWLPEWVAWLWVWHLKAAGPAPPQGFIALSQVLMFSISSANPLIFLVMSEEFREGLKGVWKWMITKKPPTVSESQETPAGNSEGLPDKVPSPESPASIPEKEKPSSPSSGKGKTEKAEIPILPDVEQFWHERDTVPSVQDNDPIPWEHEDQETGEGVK
# MITF primary = MITF inhibitors, primary screen, biochemical, AlphaScreen, human; AID 1259374, 2018; 0.91% of 650,000 active; inhibition, % at 2.6 µM; Microphthalmia-associated transcription factor (Homo sapiens), O75030; AlphaScreen MITF homodimerization, bead proximity signal; in the data active means inhibition above about 50%
# TEAD-YAP inh = TEAD-YAP interaction inhibition, primary screen, TEAD-YAP interaction inhibitor project, luminescence, HEK-TIYL cells | TEAD-Gal4/YAP UAS-luciferase luminescence | inhibition, % at 9.12 µM | 1.4% of 640,000 active; in the data active means inhibition above about 32%
# MITF inh conf = MITF inhibitors, retest of hits, confirmation, biochemical, AlphaScreen, triplicate; shares compounds with MITF primary; AlphaScreen MITF homodimerization, biotin/His-MITF beads; inhibition, % at 2.6 µM; 16% of 4,700 active; AID 1259372, 2018;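 active means inhibition above a cutoff derived from the DMSO control wells, cut at about 28% in these data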;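 further: inhibitors lower the bead chemiluminescence by keeping MITF from dimerizing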
# AS interf DR = AlphaScreen optical interference compounds, dose response, counter-screen, biochemical, HTS; AID 1259373, 2018; 6% of 480 active; shares compounds with MITF primary; AlphaScreen optical interference counterscreen, cell-free; IC50, µM; call rule not given here
# AS interf ctr = AlphaScreen optical interference compounds, counter-screen for MITF inhibitor project, biochemical, triplicate. shares compounds with MITF primary. LysRS AlphaScreen counterscreen, signal interference. inhibition, % at 2.6 µM. 7.6% of 4,700 active. AID 1259376, 2018;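 active means inhibition above a cutoff derived from the DMSO control wells, cut at about 30% in these data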
# Numbers stand for hits; – = inactive; · = not tested or not shown. An excerpt weighted towards active compounds, which were near 3.5% of everything screened.
SMILES,FBW7 act,GPR151 ag,MITF primary,TEAD-YAP inh,MITF inh conf,AS interf ctr,others
Cn1ncc2c(=O)n(CC(=O)Nc3ccccc3F)cnc21,–,–,–,–,·,·,
CCOc1ccc(CN2CCN(Cc3ccc(OC)cc3OC)CC2)cc1,–,–,68,–,–,–,
CN(C)c1ccc(C2OCC3(CO2)COC(c2ccc(N(C)C)cc2)OC3)cc1 (configuration not stated),–,–,–,–,·,·,
O=C(NNC(=O)c1ccccc1Br)c1ccc(Cl)cc1,–,–,–,–,·,·,
CN(C)S(=O)(=O)N1CCN(c2cc(-n3cccn3)ncn2)CC1,–,–,–,–,·,·,
CCCc1cc(=O)[nH]c(-n2nc(C)cc2NC(=O)C2CC2)n1,–,–,–,–,·,·,
Cc1cc(-c2cnc(C)nc2C2CCCN(Cc3cccnc3)C2)on1 (configuration not stated),–,–,53.0,–,–,–,
CCN(C(=O)c1cc(OC)c(OC)cc1[N+](=O)[O-])c1ccccc1C,–,–,–,–,·,·,
COc1ccc(CN2CCCC(C(=O)N3CCCCCC3)C2)cc1 (configuration not stated),–,–,73.2,–,–,–,
Cc1ccccc1CN1CCN(Cc2cccnc2)CC1,–,–,84,–,–,–,
Cc1occc1C(=O)N/N=C/C=C/c1ccco1,–,–,80,–,44,–,AS interf DR=–
COc1ccc(NC(=O)CN2C(=O)C(C)Oc3ccc(C)cc32)cc1 (configuration not stated),–,–,–,–,·,·,
O=C(CC1Nc2ccccc2NC1=O)Nc1cccc(Cl)c1 (configuration not stated),–,–,65,–,–,–,
COCCOC(=O)c1[nH]c2c(c1C)C(=O)CC(c1ccc(Cl)cc1)C2 (configuration not stated),–,–,–,–,·,·,
Cc1ccccc1N1C(=O)c2ccc(C(=O)Nc3ccccc3C(=O)O)cc2C1=O,–,–,–,–,·,·,
CCn1c2ccccc2c2cc(CN(C)CCc3ccccn3)ccc21,–,–,74,–,–,–,
O=[N+]([O-])c1ccccc1S(=O)(=O)N1CCN(Cc2ccccn2)CC1,–,–,58,–,–,–,
O=S(=O)(c1cccnc1)N1CCN(c2cccc(C(F)(F)F)c2)CC1,–,–,–,–,·,·,
CCOc1ccc(NS(=O)(=O)/C=C/c2ccccc2)cc1,–,–,–,–,·,·,
OCCNc1cc(-c2cccs2)ncn1,–,–,55.8,–,53.0,–,AS interf DR=–
NCCNCCOCCOc1cccc(Cl)c1Cl,–,–,51.0,–,–,–,
CC(=O)N(C)c1ccc(OCC(O)CN2CCN(Cc3ccccc3)CC2)cc1 (configuration not stated),–,–,82.1,–,–,–,
COc1ccc(S(=O)(=O)Nc2cccc(SC)c2)cc1Cl,–,–,–,–,·,·,
COc1ccc(-c2nnc3ccc(SCC(=O)NCCc4ccccc4)nn23)cc1,–,–,–,–,·,·,
Cc1ccc(C)c(NC(=O)CNCC(C)(C)CN(C)C)c1,–,–,73.6,–,–,–,
SMILES,FBW7 act,GPR151 ag,MITF primary,TEAD-YAP inh,MITF inh conf,AS interf ctr,others
CCCCC(CCCC)(Nc1ccc(F)c(F)c1)C(=O)NNc1ccccc1,–,–,61,–,–,–,
NNC(=O)C1CCCN(Cc2cccc(Oc3ccccc3)c2)C1 (configuration not stated),–,–,53.8,–,–,–,
COCCCn1c(=O)/c(=C\c2ccc3c(c2)OCO3)s/c1=C(/C#N)C(N)=O,–,–,–,–,·,·,
CCN(CC)c1ccc(C(NC(=O)C(C)C)c2cc(Cl)c3cccnc3c2O)cc1 (configuration not stated),–,–,–,–,·,·,
Cc1noc(C)c1COC(=O)c1ccccc1I,–,–,–,–,·,·,
CS(=O)(=O)N1CCN(Cc2ccccn2)CC1,–,–,77,–,–,–,
O=[N+]([O-])c1ccccc1S(=O)(=O)N1CCN(C2CCN(Cc3ccccc3)CC2)CC1,–,–,74,–,–,–,
CCCCNC(=O)c1ccc(CN(c2ccccc2)S(C)(=O)=O)cc1,–,–,92,–,–,–,
COc1cc(CN2CCN(Cc3ccccc3Br)CC2)cc2c1OCO2,–,–,73,–,–,–,
COc1ccc(-c2c[n+](CC(=O)c3ccc(Cl)cc3)c3n2CCCCC3)cc1,–,–,–,–,·,·,
Clc1cc(Br)ccc1OCCN1CCNCC1,–,–,57,–,–,–,
Cc1ccccc1Cn1c(C)c(CNCCc2c[nH]c3ccccc23)c(C(=O)O)c1C,–,–,–,–,·,·,
COc1cc(C2N(c3ccccc3)CCN2c2ccccc2)c([N+](=O)[O-])cc1OC,–,–,–,–,·,·,
COc1ccc(OCC(=O)NNC(=O)c2ccc(C(C)(C)C)cc2)cc1,–,–,–,–,·,·,
COc1ccc(NC(=O)c2sc3nc4ccc(C)cc4cc3c2N)cc1OC,–,–,65,–,–,–,
CCOC(=O)C1CCCn2c1nc1c(c2=O)CCCC1 (configuration not stated),–,–,–,–,·,·,
COc1ccccc1N=C1SC(CC(=O)Nc2ccc(C(=O)O)cc2)C(=O)N1C (configuration not stated),–,–,–,–,·,·,
CC(=O)N(C1=C(N2CCCC2)C(=O)c2ccccc2C1=O)c1cc(C)cc(C)c1,–,–,–,–,·,·,
Cc1ccc2nc(-c3ccc(NC(=O)CNCC(C)(C)CN(C)C)cc3)sc2c1,–,–,52,–,–,–,
CCOC(=O)C1(CC2CC2)CCN(S(=O)(=O)c2cc(Cl)ccc2OC)CC1,–,–,–,–,·,·,
Cc1nn(-c2ccccc2)c2sc(C(=O)Oc3ccc(Cl)cc3)cc12,–,–,–,–,·,·,
OC(CNCCCn1ccnc1)COc1cccc2ccccc12 (configuration not stated),–,–,83.6,–,–,–,
COc1ccc(OC)c(/C=C/C(=O)NCCN2CCC(N(C)C3CCCCC3C)CC2)c1 (configuration not stated),–,–,52,–,–,–,
CCN=c1scc(-c2cccc(Br)c2)n1/N=C/c1cccnc1,–,–,–,–,·,·,
O=C(NCCN1CCOCC1)c1csc(Nc2nccc3ccccc23)n1,–,–,–,–,·,·,
COCCOC(=O)c1[nH]c2c(c1C)C(=O)CC(c1ccc(N(C)C)cc1)C2 (configuration not stated),–,–,–,–,·,·,
Cc1ccccc1NC(=O)CN1CCN(CC(=O)c2ccco2)CC1,–,–,58.7,–,–,–,
COc1ccc(OC)c(CNc2cccc(C)c2)c1,–,–,64.1,–,–,–,
